Source: PubChem BioAssay (Tox21)
Records with an inconclusive call do not appear. A call without a number means that no potency is given here. Calls of active or inactive are those of the source. Calls come from the whole dose curve; as a rule, active = well fitted cell-killing curve with a large enough effect in the repeat runs; inconclusive = weak or mixed curves, or effect the other way; inactive = flat fitted curve, though single readings scatter.

Columns and labels:
[1] = cAMP Responsive Elements (CRE) small molecule antagonists, cell-based qHTS assay: qHTS cell viability counter screen (AID 2060913); note: nearly all actives have a fitted effect of over 40% in size
Procedure, shortened: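 Cytotoxicity counter screen multiplexed with the CRE-bla antagonist read: HEK293T cells in DMEM with dialyzed FBS and 25 mM HEPES were treated 3 hrs under 0.25 uM final NKH477, then viability measured by CellTiter-Glo luminescence.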

[2] = cAMP Responsive Elements (CRE) small molecule agonists, cell-based qHTS assay: qHTS cell viability counter screen (AID 2060914);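 note: viability read after 3 h of compound exposure; nearly all actives have a fitted effect of over 50% in size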
Procedure, shortened: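 Cells are seeded and incubated 18 h, treated with compounds in DMSO for 3 h, read for the bla reporter, then given CellTiter-Glo; luminescence is measured after 30 min at room temperature.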

| Structure (SMILES) | Potency [1] | Potency [2] |
| --- | --- | --- |
| NC(=O)NC(N)=O | inactive | inactive |
| COc1cc(N)ccc1C | inactive | inactive |
| CC(C)(CC(=O)O)C(=O)O | inactive | inactive |
| CCC(C)(C)OC | inactive | inactive |
| C1CCCNCC1 | inactive | inactive |
| CC(C)=CCC/C(C)=C/CC/C(C)=C/C(=O)OCC(=O)[C@@]1(O)CC[C@H]2[C@@H]3CCC4=CC(=O)C=C[C@]4(C)[C@H]3[C@@H](O)C[C@@]21C | inactive | inactive |
| C=CC(=O)OCCCCCC | inactive | inactive |
| C=C(C)C(=O)OCCCCCCCCCCCC | inactive | inactive |
| CC(NC(CCc1ccccc1)C(=O)O)C(=O)N1C(=O)N(C)CC1C(=O)O (stereo not given) | inactive | inactive |
| CCCCCCNC(=O)n1cc(F)c(=O)[nH]c1=O | inactive | inactive |
